According to the supplement of paper PMC3334620:
In all, about 33,000 sequences were measured (“E-score (-0.5 to 0.5)”: median about -0.011, highest 2% from about 0.28 on). This is one part of a sample in which the highest values are shown more often than they occur.

target: T1, Gcr1 (UniProt P07261); assay: PBM E-score (8-mer binding enrichment) (E-score (-0.5 to 0.5)); higher = stronger / more preferred TF binding; conditions: protein concentration: 100 nM; construct: GST-full length
T1 sequence: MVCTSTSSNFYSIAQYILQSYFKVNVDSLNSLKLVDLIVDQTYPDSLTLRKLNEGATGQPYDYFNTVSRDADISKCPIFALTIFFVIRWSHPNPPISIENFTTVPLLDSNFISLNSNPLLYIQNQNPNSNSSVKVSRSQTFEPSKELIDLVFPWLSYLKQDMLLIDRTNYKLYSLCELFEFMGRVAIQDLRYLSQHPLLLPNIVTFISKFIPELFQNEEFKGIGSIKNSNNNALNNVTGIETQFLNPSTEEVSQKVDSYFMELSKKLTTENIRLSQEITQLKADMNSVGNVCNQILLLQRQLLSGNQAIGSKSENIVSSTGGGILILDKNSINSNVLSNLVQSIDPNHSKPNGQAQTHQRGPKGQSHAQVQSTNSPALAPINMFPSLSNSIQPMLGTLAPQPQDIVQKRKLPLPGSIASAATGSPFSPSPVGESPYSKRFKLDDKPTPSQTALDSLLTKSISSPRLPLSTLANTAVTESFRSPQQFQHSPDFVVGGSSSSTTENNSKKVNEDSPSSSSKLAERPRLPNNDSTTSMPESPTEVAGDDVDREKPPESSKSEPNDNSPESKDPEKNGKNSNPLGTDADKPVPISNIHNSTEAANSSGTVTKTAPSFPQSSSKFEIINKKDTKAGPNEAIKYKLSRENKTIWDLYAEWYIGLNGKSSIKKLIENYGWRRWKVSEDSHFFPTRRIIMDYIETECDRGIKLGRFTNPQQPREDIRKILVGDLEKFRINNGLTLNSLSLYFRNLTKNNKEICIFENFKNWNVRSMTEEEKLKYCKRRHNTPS
Experimental: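 Universal 'all 10-mer' protein binding microarrays (Agilent AMADID 015681) probed with GST-tagged S. cerevisiae TFs (full-length or DBD) made by in vitro transcription/translation (PURExpress), about 100-200 nM. Bound TF was detected with fluorescent anti-GST. Each ungapped 8-mer (which stands for itself and its reverse complement) is scored by the PBM enrichment score (E-score), a modified Wilcoxon-Mann-Whitney statistic from -0.5 to +0.5, computed with the Universal PBM Analysis Suite. Scale: above 0.35 generally sequence-specific binding.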

Sequence	PBM E-score
GCGGCAAC	0.0813
ATGGCACC	0.201
CCCTGTAA	0.308
GCTAGCCA	-0.232
AGGCTGGA	-0.133
AGGGACCC	-0.0366
ATGGCCCG	-0.309
ACCTGTAG	0.135
CCGTCTCG	-0.0715
CCGGCAAG	-0.101
ACGAAGAA	-0.0157
CTTCAGGA	0.268
GTTTGGAA	0.202
CGAGCCAA	-0.00353
GGAAGCTA	0.457
GGAGTACC	-0.0959
AAAGTCTT	-0.247
CCATATCG	0.05
AGGACGCG	0.283
CAAGCCAC	-0.124
TATTGGAA	0.288
AGGAACCG	0.139
CAAAGGAC	-0.127
AATGGGAA	0.132
CGTCGGTA	-0.15

Sequence	PBM E-score
GTTTACCA	-0.022
ACTACGGG	0.00638
AGTCCGTG	-0.0968
CCCGGGTA	-0.031
CCTATTTA	0.247
AAGGAATA	-0.159
ATCAGATA	-0.111
AAAATGGA	0.142
CATGCCTC	-0.101
GAGCTGCC	0.187
CAGGAAGA	0.0842
ACAGCCAC	-0.00306
AGCGCCCC	0.153
CTGATGGC	-0.068
TATCCTGA	0.156
ATTCCACA	0.247
ATTAAGGG	0.0551
ATGCGCCC	0.0661
CTTCAGCA	-0.0569
CGTGGGCC	-0.23
CTCCAGCC	-0.183
AGCGTCCC	0.347
CGGAATCC	0.417
AGAGTCCC	0.0617
GATGCCAA	0.351

Sequence	PBM E-score
AGAGCGCC	0.0412
AATACAGA	-0.0124
TGGATTAA	0.0316
AACCATAG	-0.00302
GCAGGAAC	-0.0184
GGGCACAC	-0.0584
AGGCTCGC	-0.213
CACAGCTA	-0.0538
CAAATCGG	0.0561
GTCATTAA	0.0346
CGGGCCGC	0.0123
GCCCTGTA	0.0785
CGGGATGA	-0.188
ACAGCAGC	0.288
AGCAGCAT	-0.00516
CAAGCCGA	-0.038
CACCACCG	-0.0609
ATACAGGC	0.223
CAAAATTG	0.0415
ACCTGTAA	-0.0579
GGGATCCC	0.419
CGGATACG	0.0225
AACATCGC	-0.031
CCACTTCG	0.0958
ATAATTAT	0.297

Sequence	PBM E-score
AGAGGAAC	0.177
AGCGCCCA	0.183
GCTACTCC	0.0342
CGCCAATA	0.144
TAGACCTA	-0.0537
GTTCCAGA	0.257
AACGCCTA	-0.0917
AGACCGAA	-0.18
ACAGTGGC	0.00948
AAGGAACG	-0.0671
GCGGTTCA	-0.231
CAAGCTAA	-0.177
CGAGTAGC	-0.018
CCGCAACA	-0.0641
TAAAGAAA	0.162
ATCCTGAA	0.31
GGGACCCA	0.303
GTGTTCCA	0.112
GTTCCAAA	0.302
ACATCCAG	0.251
GATTCCCC	0.289
GCGCCCAA	0.18
GGCAATGA	-0.202
GGAGTCCC	0.286
CGATGCTA	0.266

Sequence	PBM E-score
AGCTGCTA	0.226
CCTTAAAG	0.0175
GCTTCGTA	0.329
GCTATTTA	-0.162
GGTGTGAA	-0.0292
GTCAGGAC	0.00402
GCGTTCAC	0.00885
ATAGTGGG	0.308
ACGACGCG	0.0493
CCGGTATC	0.288
GGGGAACC	0.161
GTCGGGGA	0.102
GCGGAAGA	-0.195
ACTGGACT	0.134
AACAGGAC	0.162
CCTTCCGA	-0.12
ACGGTGTC	-0.168
AGGCATCG	0.0175
CAGTGGGC	-0.0102
CTCCGATC	-0.00026
CCCACTTA	0.0227
CTAGACCC	-0.0797
CTAGCTTC	0.316
ACTGGGTC	-0.0289
CTCTATTA	0.154

Sequence	PBM E-score
AGGCTCCC	0.24
AGGCACTG	-0.0493
TAGTATGA	0.0561
CCGACCCA	-0.0324
ATATGCGA	0.0152
GAGCCCCA	0.169
ACGCAGCG	0.244
AGCAGCCC	0.2
GGCAGCCA	0.422
CATGCCTA	-0.112
ACTGGAGG	0.206
CCATCCTA	0.0473
CTAGCACC	0.31
CTAAGGCC	0.046
GCTTCCAA	0.443
TAAGCCGA	-0.177
GGGTTGCA	-0.0951
CAACCAAG	0.0892
AATAGGAT	0.187
AATTGTTC	0.0249
GCTCGAGC	0.321
GCCTCTCA	-0.0769
GCGCCTGA	0.171
AAGAATCC	0.391
AAACAGGA	0.363

Sequence	PBM E-score
CACGGTAA	-0.233
AAGTGGAA	0.41
CAGGCGCA	-0.0694
GCGCCTAA	0.407
GAGCACCC	0.329
TACACAGA	-0.106
GAGAAGAA	0.0707
GGTGCTGA	0.335
TGGACAAA	0.0886
ATGGCGTG	-0.0168
CGGGCGCC	0.421
CCAGTTGA	-0.0652
AAAATAGC	0.272
GCGGCCCC	0.19
CGCGTCTC	0.301
GACGCCGC	0.37
CTCTGGAA	0.256
TACCGTGA	0.0127
AAGGGCTA	-0.138
AGTTGAAT	-0.0577
GGCGCCCC	0.308
AACCTAAA	0.294
CAGATAAC	-0.13
TCCAGAAA	0.304
GTTCATCA	0.108
